The panel holds about 83,000 compounds, 20% with a hit somewhere; the sample as a whole holds those more often.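 In brief: 96-well plates, 48 h treatment, single concentration, percent growth endpoint.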 A number with no mark means an inactive call. The source made the active and inactive calls. How the source made its calls: active means growth percent below 10; inactive means the rest.
Experiments:
Assay in all cases: NCI-60 one-dose screen, 48 h (100 = growth as untreated, 0 = no growth, -100 = all killed)
Conditions in all cases: 10 µM unless noted
NCI-H23 lung = test system: NCI-H23 lung
NCI-H226 lung = test system: NCI-H226 lung
NCI-H322M lung = test system: NCI-H322M lung
HOP-62 NSCLC = test system: HOP-62 NSCLC
NCI-H460 lung = test system: NCI-H460 lung
HOP-92 NSCLC = test system: HOP-92 NSCLC
NCI-H522 lung = test system: NCI-H522 lung
A549/ATCC NSCLC = test system: A549/ATCC NSCLC
786-0 renal = test system: 786-0 renal
COLO 205 colon = test system: COLO 205 colon

Row | SMILES | growth (NCI-H23 lung) | growth (NCI-H226 lung) | growth (NCI-H322M lung) | growth (HOP-62 NSCLC) | growth (NCI-H460 lung) | growth (HOP-92 NSCLC) | growth (NCI-H522 lung) | growth (A549/ATCC NSCLC) | growth (786-0 renal) | growth (COLO 205 colon)
1 | CC(C)c1ccc(NC(=O)Nc2ccc(NC(=O)c3ccccc3N)cc2)cc1 | 59.5% | 74.3% | 55% | 22.6% | 22.7% | 74.2% | 26.8% | 50% | 8.19% (active) | 61.8%
2 | COc1ccc2nc3ccccc3c(NCc3ccc(F)cc3)c2c1 | 14% | 30% | 22.6% | 28.2% | 5.47% (active) | -11.3% (active) | 18.2% | 19.7% | 6.83% (active) | -54.4% (active)
3 | CCSC1=CC(=O)c2ccccc2C1=O | 85.9% | 88.4% | 94.6% | 76.8% | 112% | -2.5% (active) | -20.9% (active) | 93.2% | 111% | 96.9%
4 | CC(C)(CO)N(CCO)CCO | 97.3% | 94% | 95.4% | 110% | 110% | 78.9% | 95.9% | 114% | 102% | 123%
5 | CCCCc1oc2ccccc2c1C(=O)c1ccc(O)cc1 | -5.52% (active) | 92.8% | 85.1% | 79.3% | 84.4% | 68.2% | 66.7% | 76.6% | 79.5% | 118%
6 | C=CC(=O)N1CCN(c2ccc3cccc(NC(=O)c4cnc(C)cn4)c3n2)CC1 | 66.7% | 42.9% | 21.2% | 41.1% | 34.7% | 42.7% | 10.4% | 27.3% | 24.8% | 59.3%
7 | Cc1ccc(C)c2c1C(O)(C#Cc1ccccc1)c1ccccc1C2(O)C#Cc1ccccc1 (stereo not given) | 92.4% | 89.9% | 55.8% | 75.1% | 23.8% | 3% (active) | 57.2% | 47.5% | 70.5% | 48.4%
8 | COc1ccc(NC(=O)c2ccc(C(=O)Nc3ccc(OC)cc3OC)cc2)c(OC)c1 | 75.3% | 71.5% | 91.3% | 33.6% | 95.9% | -19.3% (active) | 76.4% | 85% | 51.2% | 115%
9 | CCCCNC1=C(OCC)C(=O)c2ccccc2C1=O | 83.5% | 105% | 103% | 125% | 92.6% | 74.5% | 98.4% | 99.2% | 94.8% | 116%
10 | Cc1ncc(C(=O)Nc2ccc(CN3CCN(C)CC3)c(C(F)(F)F)c2)cc1C#Cc1cnc(N)c2ccncc12 | -65% (active) | -5.01% (active) | -32.5% (active) | -54.8% (active) | -65.5% (active) | -52.2% (active) | -79% (active) | -40.4% (active) | -45% (active) | -84.1% (active)
11 | O=S(=O)(c1ccccc1)N1CCCN(c2nc(-c3ccccc3)nc3nc(-c4ccccc4)oc23)CC1 | 107% | 109% | 96% | 104% | 110% | 105% | 98.5% | 105% | 102% | 116%
12 | COc1cc(Nc2ncccc2NC(=O)c2cn(Cc3cccc(Oc4ccccc4)c3)nn2)cc(OC)c1 | 83.8% | 83% | 85.5% | 99.7% | 102% | 98.4% | 81% | 86% | 87.2% | 86.5%
13 | COc1ccc2nc(Cl)c(/C=C/C(=O)c3ccc(NC(=O)CSc4nnc(-c5ccc(Cl)c(Cl)c5)n4-c4ccccc4)cc3)cc2c1 | 96.5% | 96.8% | 93.6% | 83.2% | 97.7% | 67.8% | 74.1% | 69.7% | 92.3% | 101%
14 | O=C(CSc1nnc2sc(Nc3cccc(Cl)c3)nn12)c1ccc(F)cc1 | 80.3% | 95.9% | 91.5% | 97.7% | 95.8% | 74.5% | 75.6% | 87.1% | 91.4% | 92.6%
15 | COc1ccc(-c2cn(-c3ccc(Cl)cc3)c(SCC(=O)c3ccc([N+](=O)[O-])cc3)n2)cc1 | 86.9% | 91.3% | 81.1% | 50.4% | 91.5% | 28% | 70.7% | 101% | 52.9% | 110%
16 | CCCCCCCCn1ccc2cc(NC(=O)Cn3cc(CN4CCOCC4)nn3)ccc21 | 106% | 92.3% | 96.8% | 113% | 101% | 70.4% | 90.4% | 98.3% | 90.6% | 109%
17 | COc1cc2c3c(c1O)-c1ccccc1[C@@H]1OC(=O)N(CC2)[C@H]31 | 100% | 96.7% | 113% | 104% | 100% | 80.8% | 94% | 97% | 102% | 107%
18 | O=C(Cn1nnc2ccccc21)N/N=C/c1ccccc1F | 105% | 85.8% | 93.6% | 102% | 104% | 103% | 84.9% | 89.2% | 97.5% | 113%
19 | COc1cc(/C=C2\C(=O)N(c3c(Cl)cccc3Cl)c3ccccc32)cc(OC)c1OCCCCCCn1c2ccccc2c(=O)c2ccccc21 | 103% | 95.4% | 95.7% | 95.4% | 110% | 95.9% | 87.3% | 109% | 95.5% | 107%
20 | Cc1ncc(C(=O)Nc2ccc(CN3CCN(C)CC3)c(C(F)(F)F)c2)cc1C#Cc1cnc(N)c2cnccc12 | 9.05% (active) | 12.1% | 14.8% | -21.8% (active) | -53.9% (active) | 34.2% | -0.528% (active) | 13.3% | 14% | -27% (active)
21 | CCOC(=O)C1=C(C)N=C2SC=C(c3ccccc3)N2[C@H]1c1cn[nH]c1-c1ccc(Cl)cc1 | 51.2% | 66.4% | 78.7% | 63% | 43.3% | -1.56% (active) | -56.8% (active) | 56.4% | 49.6% | 57.1%
22 | COc1cc(-c2nc(SCCC(C)C)nc(N3CCOCC3)c2C#N)cc(OC)c1OC | 74.2% | 106% | 91.2% | 28.6% | 12.2% | 81.9% | 65.8% | 22.4% | 66% | 63.8%
23 | CCOC(=O)c1n[nH]n2c1nc(=O)c1cnn(C)c12 | 96.5% | 98.1% | 99.4% | 103% | 103% | 103% | 91% | 86.7% | 106% | 111%
24 | CC1(C)O[C@H]2OC3CCC(=O)CC3(O)[C@H]2O1 (stereo not given in full) | 99.2% | 102% | 101% | 95.8% | 101% | 79.8% | 92.4% | 95.9% | 99.5% | 105%
25 | COc1ccc2cc(Cn3cc[n+](Cc4ccc5ccccc5c4)c3)ccc2c1 | 36% | 49.2% | 65.8% | 49.8% | 38.3% | -11.8% (active) | -13.6% (active) | 57.1% | 51% | -66.3% (active)
26 | O=C(c1ccc(F)c(Cl)c1)N1c2ccccc2Sc2ccccc21 | 78.5% | 77.3% | 102% | 76.6% | 99.5% | 37% | 42.5% | 65.6% | 79.8% | 44.7%
27 | N=C(N)SCc1cccc2c(CSC(=N)N)cccc12 | 99.2% | 87.9% | 90.7% | 95.1% | 103% | 83.8% | 104% | 96.6% | 99.3% | 108%
